Screening results from PubChem BioAssay.
Shiga inhibitor = blocks Shiga toxin action in Vero cells. inhibition, % at 38.7 µM. 290,000 tested, 9.2% active. Vero cells, Shiga toxin protein synthesis inhibition reporter; in the data active = inhibition mostly above about 28%, no sharp cut-off; inactive = mostly below about 43%
HCV inh = inhibitors of hepatitis C virus infection; Huh7.5.1 HCVcc-Cre infection, luciferase reporter, 44 h; Potency, µM (highest dose often 41.8 µM), hits mostly inhibitors; 340,000 tested, 3.4% active; AID 651820
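Infectious HCVcc-Cre (~0.5 moi) was added to cells just after compound, with cells seeded 4 h earlier at 1,000 per well. Luciferase activity after 44 h culture reported infection; substrate was incubated 15 min at room temperature before reading.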
Pf growth 48h = inhibits P. falciparum growth in the first generation, 48 h. P. falciparum luciferase growth in erythrocytes, 48 h. Potency, µM (doses to about 28.7 µM), actives largely listed as inhibitors. 310,000 tested, 5.9% active. AID 504832
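Compounds are pin-transferred into medium, infected erythrocytes (2% hematocrit, 0.1% parasitemia final) are added, and plates sit one parasite generation at 37 C in 5% CO2. Detection reagent is then added and luminescence measured.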
Cycloheximide cs = counter-screen hit for Shiga toxin inhibitors, cycloheximide | AID 2314 | 300,000 tested, 12% active | max response, % | cell reporter, cycloheximide protein synthesis inhibition counterscreen; in the data active = max response mostly above about 13%, no sharp cut-off; inactive = mostly below about 14%; also: read at 38.3 µM for the half of the compounds with a filed dose
AMA1-RON2 inh = disrupts binding of P. falciparum AMA1 to RON2; 360,000 tested, 0.2% active; AlphaScreen AMA1-biotinylated RON2 peptide binding; Potency, µM (highest dose often 58.2 µM), most hits filed as inhibitors; also: nearly all actives have a fitted effect of over 45% in size
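AMA1 (3D7) with his tag at 25 nM final met compounds first, then biotinylated RON2 peptide at 25 nM; detection used donor plus acceptor beads, 10 µg/mL apiece, read by AlphaScreen after 30 min at room temperature.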
Pf growth 96h = inhibits malaria parasite growth, 96 h; P. falciparum luciferase reporter growth, 96 h; Potency, µM (titrated, usually from 28.7 µM), hits mostly inhibitors; 320,000 tested, 6.9% active; AID 504834
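Erythrocytes infected with luciferase-expressing P. falciparum were dispensed at 2% hematocrit and 0.05% parasitemia (final), then incubated with compounds 96 hours at 37 C in 5% CO2. Luminescence after detection reagent addition reported growth.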
Numbers stand for hits; [ ] = another dose, or the depositor's remark. Shown are actives, neighbours in structure and some others; about 21% of the full set was active somewhere. Unless noted, calls follow the shape of the dose curve; as a rule, active = well fitted curve in the direction sought with a large enough effect; inconclusive = small, poorly fitted or top-dose-only effect, or another doubt; inactive = no such curve, though single readings can be large; an effect the other way counts as inactive or inconclusive.

Screening COC(=O)C1CCN(C(=O)C2CCN(C(=O)[C@@H](NS(=O)(=O)c3ccc(C)cc3)C(C)C)CC2)CC1 returned Shiga inhibitor inactive, HCV inh inactive, Pf growth 48h inconclusive, Cycloheximide cs inactive, AMA1-RON2 inh inactive and Pf growth 96h inconclusive.
`CCc1ccc(NC(=S)NC(=O)CC(C)C)cc1` gave Shiga inhibitor 19.1, HCV inh inactive, Pf growth 48h inactive, Cycloheximide cs 70.5, AMA1-RON2 inh inactive and Pf growth 96h inactive.
Screening COc1ccc(NC(=O)CCCn2cnc3ccccc3c2=O)cc1 returned Shiga inhibitor inactive, HCV inh inactive, Pf growth 48h inactive[0.00184 µM], Cycloheximide cs inactive, AMA1-RON2 inh inactive and Pf growth 96h inactive.
For C/C(=N/NC(=O)c1ccc(O)cc1)c1cccc([N+](=O)[O-])c1 the results were Shiga inhibitor 59.2, HCV inh inactive, Pf growth 48h inactive, Cycloheximide cs 30.7, AMA1-RON2 inh inactive and Pf growth 96h inconclusive.
For CCC(C)n1c(=S)[nH]c2c(sc3ccc([N+](=O)[O-])cc32)c1=O (stereo not drawn) the results were Shiga inhibitor inactive, HCV inh inconclusive, Pf growth 48h inactive, Cycloheximide cs inactive, AMA1-RON2 inh inactive and Pf growth 96h inconclusive.
`CC(=O)Nc1ccc(NC(=O)C(=O)NCC(c2ccco2)N2CCc3ccccc32)cc1` (stereo not drawn) gave HCV inh inactive, Pf growth 48h 13µM, AMA1-RON2 inh inactive and Pf growth 96h 10µM.
`CC(C)CC(=O)NC(=S)Nc1ccc(NC(=O)c2ccco2)cc1` gave Shiga inhibitor inactive, HCV inh inactive, Pf growth 48h inconclusive, Cycloheximide cs inactive, AMA1-RON2 inh inactive and Pf growth 96h 6.57µM.
Cc1csc(NC(=O)c2cc(C)nc3ccccc23)n1 was read as Shiga inhibitor inactive, HCV inh inactive, Pf growth 48h inactive, Cycloheximide cs inactive, AMA1-RON2 inh inactive and Pf growth 96h inactive.
For O=C(CN1CCOCC1)N(c1ccccc1)c1ccc2ccccc2c1 the results were Shiga inhibitor inactive, HCV inh inactive, Pf growth 48h inactive, Cycloheximide cs inactive, AMA1-RON2 inh inactive and Pf growth 96h inactive.
`C/C(=N\NC(=O)c1ccc(Cl)c(Cl)c1)c1ccc(Br)s1` gave Shiga inhibitor inactive, HCV inh inconclusive, Pf growth 48h inactive, Cycloheximide cs inactive, AMA1-RON2 inh inactive and Pf growth 96h inactive.
Screening Cc1nc(-c2ccccc2)cs1 returned Shiga inhibitor inactive, HCV inh inactive, Cycloheximide cs inactive, AMA1-RON2 inh inactive and Pf growth 96h inactive.
Screening O=S(=O)(NCc1ccccc1F)c1cccc(S(=O)(=O)N2CCOCC2)c1 returned Shiga inhibitor inactive, HCV inh inactive, Pf growth 48h 8.3µM, Cycloheximide cs inactive, AMA1-RON2 inh inactive and Pf growth 96h inactive.
`CC(C)(C)NC(=O)C1c2ccccc2OCC(=O)N1Cc1ccccc1` (stereo not drawn) gave AMA1-RON2 inh inactive.
`O=C(CN(C(=O)Cn1nnc(-c2cccs2)n1)c1ccc2c(c1)OCCO2)NC1CCCCC1` gave Shiga inhibitor 56, HCV inh inactive, Pf growth 48h inactive, Cycloheximide cs 32, AMA1-RON2 inh inactive and Pf growth 96h inactive.
For CCOc1ncccc1C(=O)Nc1ccc(F)c(F)c1 the results were Shiga inhibitor inactive, HCV inh inactive, Pf growth 48h inactive, Cycloheximide cs inactive, AMA1-RON2 inh inactive and Pf growth 96h inactive.
CCCN1CCN(C(=O)CN2C(=O)COc3ccc(S(=O)(=O)N(CC)CC)cc32)CC1 was read as Shiga inhibitor inactive, HCV inh inactive, Pf growth 48h inactive, Cycloheximide cs inactive, AMA1-RON2 inh inactive and Pf growth 96h 2.94µM.
`O=c1c(-c2ccco2)nc2ccccc2n1C(c1ccccn1)c1nc2ccccc2[nH]1` (stereo not drawn) gave AMA1-RON2 inh inactive.
For CN(C(=O)c1cnccn1)c1nnc(-c2cnccn2)s1 the results were Shiga inhibitor inactive, HCV inh inactive, Pf growth 48h inactive, Cycloheximide cs inactive, AMA1-RON2 inh inactive and Pf growth 96h inconclusive.
For O=C(CN1CCN(c2ncc(C(F)(F)F)cc2Cl)CC1)N1CCN(c2ncc(C(F)(F)F)cc2Cl)CC1 the results were Shiga inhibitor inactive, HCV inh inconclusive, Cycloheximide cs inactive, AMA1-RON2 inh inactive and Pf growth 96h 12µM.
